Results taken from PubChem BioAssay (Tox21).
Inconclusive results are not listed. Calls of active or inactive are those of the source. Unless noted, calls follow the shape of the dose curve; as a rule, active = well fitted curve in the direction sought with a large enough effect in the repeat runs; inconclusive = weak or mixed curves; inactive = no such curve, though single readings can be large; an effect the other way counts as inactive or inconclusive.

Assays:
[1] = qHTS assay to identify small molecule antagonists of the estrogen related receptor signaling pathway with the pleiotropic PPARgamma coactivator (PGC) from Tox21 10K library - cell viability counter screen (AID 1224840; active = well fitted cell-killing curve with a large enough effect in the repeat runs, not every such curve was filed as active; also: nearly all actives have a fitted effect of over 40% in size)
How it was run: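 PGC/ERR cells, 2,000/well; 6 h pre-incubation 37 C/5% CO2; cpd in DMSO via pin tool; 17.5 h 37 C; CellTiter-Fluor, 30 min; fluorescence.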

[2] = molecular target: Thyrotropin receptor (Homo sapiens) (UniProt P16473); test: qHTS assay to identify small molecule agonists of the thyroid stimulating hormone receptor (TSHR) signaling pathway (AID 1224843; calls by dose curve; also: nearly all actives have a fitted effect of over 45% in size)
Chain of Thyrotropin receptor (Homo sapiens) (P16473 whole entry, looked up): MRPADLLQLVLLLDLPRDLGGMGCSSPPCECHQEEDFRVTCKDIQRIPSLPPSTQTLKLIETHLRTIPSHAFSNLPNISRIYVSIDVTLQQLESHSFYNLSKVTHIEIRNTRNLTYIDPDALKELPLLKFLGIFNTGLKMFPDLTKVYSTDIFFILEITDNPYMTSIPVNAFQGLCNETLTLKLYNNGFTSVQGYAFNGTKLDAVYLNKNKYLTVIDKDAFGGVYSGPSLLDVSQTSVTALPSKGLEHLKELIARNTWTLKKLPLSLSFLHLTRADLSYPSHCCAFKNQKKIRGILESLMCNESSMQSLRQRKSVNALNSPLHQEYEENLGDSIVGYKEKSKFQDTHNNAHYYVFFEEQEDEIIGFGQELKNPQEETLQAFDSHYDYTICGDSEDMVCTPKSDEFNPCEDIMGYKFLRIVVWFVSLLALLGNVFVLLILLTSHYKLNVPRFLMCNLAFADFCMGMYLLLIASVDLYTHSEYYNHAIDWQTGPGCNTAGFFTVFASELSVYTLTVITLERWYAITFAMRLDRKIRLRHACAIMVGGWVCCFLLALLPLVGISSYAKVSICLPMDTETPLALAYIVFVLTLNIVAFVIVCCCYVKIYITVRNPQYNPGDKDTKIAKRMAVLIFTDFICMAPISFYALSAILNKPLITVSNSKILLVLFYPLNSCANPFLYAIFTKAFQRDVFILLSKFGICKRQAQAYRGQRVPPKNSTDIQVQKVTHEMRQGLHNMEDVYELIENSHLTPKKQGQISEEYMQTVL
How it was run: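 Cell line HEK293 with TSHR; density 800/well. Exposure 30 min RT. Readout HTRF cAMP (cAMP-d2/anti-cAMP-cryptate), 1 h RT before reading.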

[3] = qHTS assay to identify small molecule agonists of the hypoxia (HIF-1) signaling pathway - cell viability counter screen (AID 1224844; calls by dose curve; also: nearly all actives have a fitted effect of over 50% in size)
How it was run: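 ME-180 HRE-bla cells, 2,000/well, 0.5% dialyzed FBS; 5 hr settle, 17 hr compound at 37C/5% CO2; CCF4-AM reporter read first, then CellTiter-Glo luminescence after 30 min RT.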

[4] = qHTS assay to identify small molecule agonists of H2AX (AID 1224845; active = well fitted activation curve with a large enough effect in the signal ratio in the repeat runs, not every such curve was filed as active; the % refers to the signal ratio)
How it was run: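 Wild-type CHO-K1 cells plated overnight, then exposed 3 hr at 37C to compounds at 15 concentrations (0.76% DMSO). Lysed, then HTRF anti-pH2AX(S139)-cryptate/anti-H2AX-d2 detection after 24 hr at room temperature; emissions 665 and 620 nm.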

[5] = qHTS assay to identify small molecule agonists of the hypoxia (HIF-1) signaling pathway (AID 1224846; active = well fitted activation curve with a large enough effect in the signal ratio in the repeat runs, not every such curve was filed as active; the % refers to the signal ratio)
How it was run: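 Cell line: CellSensor HRE-bla ME-180; 2,000 cells/well; 0.5% dialyzed FBS; 5 h preincubation; DMSO compound pin transfer; 17 h, 37C, 5% CO2; CCF4-AM added; bla FRET signal scored for activation.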

[6] = qHTS assay to identify small molecule agonists of H2AX - cell viability counter screen (AID 1224847; calls by dose curve; also: top concentration of the series differs between compounds; nearly all actives have a fitted effect of over 30% in size)
How it was run: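 Cells plated first: CHO-K1, 1000 per well in 10% FBS medium, incubated overnight at 37C. Then 15-point compound titration added (final DMSO 0.76%) for 3 hr. Finally CellTiter-Glo added and luminescence read.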

[7] = qHTS RealTime-Glo MT Cell Viability Assay in HepG2 cells - 24 hour (AID 1224867); also: nearly all actives have a fitted effect of over 50% in size
How it was run: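 Viability was tracked continuously by NanoLuc luminescence from prosubstrate reduced by living HepG2 cells, at successive time points over 40 h of compound exposure. Cells with reagent were preincubated 5 h at 37 °C before compound addition.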

[8] = qHTS RealTime-Glo MT Cell Viability Assay in HEK293 cells - 32 hour (AID 1224868); also: top concentration of the series differs between compounds; nearly all actives have a fitted effect of over 50% in size
How it was run: (§1)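 Viability tracked continuously by luminescence as live cells reduce a prosubstrate for NanoLuc; HEK293 cells preincubated 5 h, compound-treated at 37 C, and read at 0, 8, 16, 24, 32 and 40 h.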

[9] = A CellTox Green Cytotoxicity Assay to monitor cytotoxicity in HEK293 cells - 0 hour (AID 1224869); also: nearly all actives have a fitted effect of over 50% in size
How it was run: (§2)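 Nonlytic real-time cytotoxicity: HEK293 + CellTox Green reagent plated, 5 h preincubation, pintool compound addition (23 nL in DMSO), 37 C for 40 h, fluorescence measured at successive time points.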

[10] = qHTS RealTime-Glo MT Cell Viability Assay in HEK293 cells - 16 hour (AID 1224872)
How it was run: as §1

[11] = qHTS RealTime-Glo MT Cell Viability Assay in HepG2 cells - 8 hour (AID 1224873); also: nearly all actives have a fitted effect of over 55% in size
How it was run: (§3)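 HepG2 cells mixed with RealTime-Glo MT reagents (NanoLuc plus cell-permeant prosubstrate) were seeded at 600 cells/well, incubated 5 h at 37 C/5% CO2, then pinned with compounds in DMSO; nonlytic luminescence tracked viability during 40 h treatment.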

[12] = qHTS RealTime-Glo MT Cell Viability Assay in HEK293 cells - 40 hour (AID 1224874); details: RealTime-Glo luminescence; max response: active compounds read low; also: nearly all actives have a fitted effect of over 50% in size
How it was run: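 Cells were seeded together with NanoLuc luciferase and a prosubstrate that viable cells reduce to a luciferase substrate. After a 5 h incubation at 37 C/5% CO2, compounds were added and luminescence was measured repeatedly during 40 h of treatment.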

[13] = A CellTox Green Cytotoxicity Assay to monitor cytotoxicity in HEK293 cells - 24 hour (AID 1224875); also: series mostly up to about 77 µM; nearly all actives have a fitted effect of over 45% in size
How it was run: as §2

[14] = qHTS RealTime-Glo MT Cell Viability Assay in HepG2 cells - 40 hour (AID 1224870); also: nearly all actives have a fitted effect of over 50% in size
How it was run: as §3

[15] = A CellTox Green Cytotoxicity Assay to monitor cytotoxicity in HEK293 cells - 40 hour (AID 1224871); also: nearly all actives have a fitted effect of over 45% in size
How it was run: as §2

[16] = qHTS assay to identify small molecule agonists of the estrogen related receptor signaling pathway with the pleiotropic PPARgamma coactivator (PGC) from Tox21 10K library (AID 1224842); also: nearly all actives have a fitted effect of over 15% in size
How it was run: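 PGC/ERR reporter cells (NTP line) were seeded 2,000 per well, rested 6 h at 37 C/5% CO2, then pin-dosed with compounds in DMSO for 18 h at 37 C; luciferase read by One-Glo luminescence after 30 min at room temperature.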

[17] = qHTS assay to identify small molecule antagonists of the estrogen related receptor (ERR) signaling pathway from Tox21 library (AID 1224848); also: nearly all actives have a fitted effect of over 50% in size
How it was run: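 Screening used an ERR reporter line supplied by NTP, exposed for 18 h at 37 C to library compounds delivered in DMSO. Signal was luciferase luminescence developed with ONE-Glo at room temperature for 30 min.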

[18] = qHTS assay to identify small molecule agonists of the estrogen related receptor (ERR) signaling pathway from Tox21 library (AID 1224849; calls by dose curve; also: nearly all actives have a fitted effect of over 15% in size)
How it was run: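 ERR cells, 6 h pre-incubation 37 C/5% CO2; cpd in DMSO pinned; 18 h 37 C; ONE-Glo added, 30 min RT; luminescence read. Agonist mode, qHTS.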
% is scaled to controls: 0 for no effect and ±100 for the full control effect.

Cc1nc2ccccc2c(=O)o1
inactive: outcome [1] | outcome [2] | outcome [3] | outcome [4] | outcome [5] | Potency [6] | outcome [7] | Potency [8] | Potency [9] | Potency [10] | outcome [11] | max response [12] 5.55% | Potency [13]

CNC(=O)C(c1ccccc1)c1ccccc1
inactive: outcome [1] | outcome [2] | outcome [3] | outcome [4] | outcome [5] | Potency [6] | outcome [7] | Potency [8] | Potency [9] | outcome [14] | Potency [15] | Potency [10] | outcome [11] | max response [12] 0.511% | Potency [13]

C=C(C)C(=O)OC1CC(C)CC(C)(C)C1 (stereo not given)
inactive: outcome [1] | outcome [2] | outcome [3] | outcome [4] | outcome [5] | Potency [6] | outcome [7] | Potency [8] | Potency [9] | Potency [15] | Potency [10] | outcome [11] | max response [12] 3.29% | Potency [13]

O=C1NC2NC(=O)NC2N1 (stereo not given)
inactive: outcome [1] | outcome [2] | outcome [3] | outcome [4] | outcome [5] | Potency [6] | outcome [7] | Potency [8] | Potency [9] | outcome [14] | Potency [15] | Potency [10] | outcome [11] | max response [12] 1.34% | Potency [13]

COc1ccc(/C=N/NC(=O)c2ccncc2)cc1OC
inactive: outcome [1] | outcome [2] | outcome [3] | outcome [4] | outcome [5] | Potency [6] | outcome [7] | Potency [8] | Potency [9] | outcome [14] | Potency [15] | Potency [10] | outcome [11] | max response [12] -6.3% | Potency [13]

C=C[Si](C)(C)O[Si](C)(C)C=C
inactive: outcome [1] | outcome [2] | outcome [3] | outcome [4] | outcome [5] | Potency [6] | outcome [7] | Potency [8] | Potency [9] | Potency [15] | Potency [10] | outcome [11] | max response [12] -1.44% | Potency [13]

CO[Si](CCCS)(OC)OC
inactive: outcome [1] | outcome [2] | outcome [3] | outcome [4] | outcome [5] | Potency [6] | outcome [7] | Potency [8] | Potency [9] | outcome [14] | Potency [15] | Potency [10] | outcome [11] | max response [12] 0.328%

Cc1ccccc1N1CCN(CCc2nnc3n2CCCC3)CC1
inactive: outcome [1] | outcome [2] | outcome [3] | outcome [4] | outcome [5] | Potency [6] | outcome [7] | Potency [8] | Potency [9] | outcome [14] | Potency [15] | Potency [10] | outcome [11] | max response [12] -6.94% | Potency [13]

Cc1ccccc1C
inactive: outcome [1] | outcome [16] | outcome [3] | outcome [4] | Potency [6] | Potency [17] | outcome [18] | outcome [7] | Potency [8] | Potency [9] | Potency [15] | Potency [10] | outcome [11] | max response [12] 13.2%

C=C(C)[C@@H]1CC[C@@H](C)C[C@@H]1O
inactive: outcome [1] | outcome [2] | outcome [3] | outcome [4] | outcome [5] | Potency [6] | outcome [7] | Potency [8] | Potency [9] | Potency [15] | Potency [10] | outcome [11] | max response [12] 0.357% | Potency [13]

C1CCN2C[C@@H]3C[C@@H](CN4CCCC[C@@H]34)[C@H]2C1
inactive: outcome [1] | outcome [16] | outcome [3] | outcome [4] | Potency [6] | Potency [17] | outcome [18] | outcome [7] | Potency [8] | Potency [9] | outcome [14] | Potency [15] | Potency [10] | outcome [11] | max response [12] 1.31% | Potency [13]

O=c1cc(O)c(Cl)c[nH]1
inactive: outcome [1] | outcome [2] | outcome [3] | outcome [4] | outcome [5] | Potency [6] | outcome [7] | Potency [8] | Potency [9] | Potency [15] | Potency [10] | outcome [11] | max response [12] 4.88% | Potency [13]

CC(C)CCCCCCOC(=O)C1CCCCC1C(=O)OCCCCCCC(C)C (stereo not given)
inactive: outcome [1] | outcome [2] | outcome [3] | outcome [4] | outcome [5] | Potency [6] | outcome [7] | Potency [8] | Potency [9] | Potency [15] | Potency [10] | outcome [11] | max response [12] 14.8% | Potency [13]

CCOC(=O)C(=O)c1csc(NC=O)n1
inactive: outcome [1] | outcome [2] | outcome [3] | outcome [4] | outcome [7] | Potency [8] | Potency [9] | outcome [14] | Potency [15] | Potency [10] | outcome [11] | max response [12] 0.45%

CCCC(C)CC (stereo not given)
inactive: outcome [1] | outcome [2] | outcome [3] | outcome [4] | Potency [6] | outcome [7] | Potency [8] | Potency [9] | outcome [14] | Potency [15] | Potency [10] | outcome [11] | max response [12] 1.42% | Potency [13]

C=CCCCCCCCCCCC
inactive: viability change, negative = cytotoxic [1] 1.26% [at 8.39 µM] | activation [2] -0.0254% [at 8.39 µM] | activity change, negative = cytotoxicity [3] 2.72% [at 6.97 µM] | activation (H2AX phosphorylation) [4] -0.58% [at 14 µM] | activity change, negative = cytotoxicity [7] 0.824% [at 6.97 µM] | activity change, negative = cytotoxic [8] 7.22% [at 6.97 µM] | cytotoxicity [9] 3.23% [at 6.97 µM] | activity change, negative = cytotoxic [14] -0.414% [at 6.97 µM] | cytotoxicity increase [15] 0.236% [at 6.97 µM] | activity change, negative = cytotoxicity [10] 6.31% [at 6.97 µM] | viability change, negative = cytotoxic [11] 1.47% [at 6.97 µM] | max response [12] 6.19% | activity change [13] -0.54% [at 6.97 µM, active compounds read high]

CCN(CCC#N)c1ccccc1
inactive: outcome [1] | outcome [2] | outcome [3] | outcome [4] | outcome [5] | outcome [7] | Potency [8] | Potency [9] | outcome [14] | Potency [15] | Potency [10] | outcome [11] | max response [12] 2.36% | Potency [13]
